The results in this text go back to PubChem BioAssay (NCATS).

The structures appear in SMILES notation. Results filed as inconclusive are left out. A call without a number means that no potency is given here. Activity calls are given as the source filed them. The call rests on the fitted dose curve; in most records, active means well fitted curve in the direction sought with a large enough effect; inconclusive means small, poorly fitted or top-dose-only effect, or another doubt; inactive means no such curve, though single readings can be large; an effect the other way counts as inactive or inconclusive.

Sequence of Phospholipid hydroperoxide glutathione peroxidase GPX4 (Homo sapiens) (P36969 whole entry, looked up): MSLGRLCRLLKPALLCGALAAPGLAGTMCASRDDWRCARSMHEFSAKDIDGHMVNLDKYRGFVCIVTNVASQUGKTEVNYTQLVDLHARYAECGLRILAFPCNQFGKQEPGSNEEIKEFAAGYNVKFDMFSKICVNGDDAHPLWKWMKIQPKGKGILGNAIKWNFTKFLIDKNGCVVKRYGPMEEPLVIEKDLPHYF
Sequence of Glutathione peroxidase 1 (Homo sapiens) (P07203 whole entry, looked up): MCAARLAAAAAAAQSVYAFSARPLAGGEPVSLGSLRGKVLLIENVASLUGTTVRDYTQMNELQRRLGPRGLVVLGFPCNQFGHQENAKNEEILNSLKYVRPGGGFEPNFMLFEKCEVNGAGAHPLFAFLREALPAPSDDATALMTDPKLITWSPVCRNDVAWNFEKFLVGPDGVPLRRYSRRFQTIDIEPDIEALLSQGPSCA

The target in the first assay is Glutathione peroxidase 1 (Homo sapiens) (UniProt P07203). The experiment in a line: Primary qHTS Assay for Inhibitors of Recombinant Selenoprotein Glutathione Peroxidase 1 (GPX1) (AID 1845191). Further: nearly all actives have a fitted effect of over 65% in size. The following applies: recombinant GPX1, GR-coupled NADPH fluorescence, 15 min; series mostly up to 48.8 µM. The method, boiled down:
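GPX1 10 nM, GR 100 nM, GSH 1 mM, NADPH 0.5 mM, CHP 0.5 mM (final). 30-min cpd preincubation, RT. Ex340/Em450 read t=0, t=15 min.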
Background: qHTS replaces the single test concentration by a dilution series.
`C#CC1(O)CCC2C3CCC4=CC(=O)CCC4(C)C3CCC21C` (stereo unspecified): the Potency entry is “inactive”.
With `CC(C)(O)C(=O)Nc1ccc([N+](=O)[O-])c(C(F)(F)F)c1`, the Potency entry was “inactive”.
On the same count and under the same terms, under `N=c1c2c(-c3ccccc3)c(-c3ccccc3)n(Cc3ccccc3)c2ncn1C1CCC(O)CC1` (stereo unspecified) stands “inactive”.
Regarding `O=C(N[C@@H](COc1ccc2[nH]c(=O)[nH]c2c1)c1ccccc1)c1cccn(Cc2ccc(F)c(F)c2)c1=O`, the Potency entry was “inactive”.
On the same count and under the same terms, under `O=c1[nH]c2ccccc2n1C1CCN(Cc2ccc(-c3[nH]c4cc5ncnc5cc4nc3-c3ccccc3)cc2)CC1` stands “inactive”; under `C[C@](O)(COc1ccc(C#N)cc1)C(=O)Nc1ccc(C#N)c(C(F)(F)F)c1`, “inactive”; under `COCC1(CO)C(=O)C2CCN1CC2` (stereo unspecified), “inactive”.
As to `CC(=O)N(C)c1cccc(-c2ccnc3c(C(=O)c4cccs4)cnn23)c1`, the Potency entry is “inactive”.
Still for that read-out and setting: under `c1ccc2c(CN3CCNCC3)cccc2c1` stands “inactive”.
Consider `CCCC[N+]1(C)[C@H]2CC(OC(=O)[C@H](CO)c3ccccc3)C[C@H]1[C@H]1O[C@H]12` (stereo partly specified), for which the Potency result was “inactive”.
Regarding `CCOC(=O)c1c(C(C#N)=CN)c2ccc(Cl)c(Cl)c2n1C`, the Potency entry is “inactive”.
`COc1ccc(C(=O)c2c(C)n(CCN3CCOCC3)c3cc(I)ccc23)cc1`: the Potency entry is “inactive”.
On to `C[C@]12CC[C@H]3[C@@H](CCC4=CC(=O)CC[C@@]43C)[C@H]1CC[C@H]2OC(=O)CCC1CCCC1`, for which the Potency result is “inactive”.
Same read-out and setting: under `CN(C)[C@@H]1C(=O)C(C(N)=O)=C(O)[C@@]2(O)C(=O)C3=C(O)c4c(O)cccc4[C@@](C)(O)[C@H]3[C@H](O)[C@@H]12` stands “inactive”; under `CC(C)[C@H]1C(=O)N[C@H](CO)Cc2c[nH]c3cccc(c23)N1C`, “inactive”.
On to `CC(C)(C)c1cc(C=C(C#N)C#N)cc(Br)c1O`, for which the Potency result was “inactive”.

For a further assay, the target named is Phospholipid hydroperoxide glutathione peroxidase GPX4 (Homo sapiens) (UniProt P36969). The assay can be described thus: Primary qHTS Assay for Inhibitors of Recombinant Selenoprotein Glutathione Peroxidase 4 (GPX4) (AID 1845192). Further: nearly all actives have a fitted effect of over 65% in size. The following applies: recombinant GPX4, GR-coupled NADPH fluorescence, 15 min; series mostly up to 50 µM. In a few lines:
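qHTS, GR-coupled: GPX4 200 nM + cpd 30 min RT → GSH 1 mM, NADPH 0.5 mM, GR 100 nM → CHP 0.5 mM start; fluor 340/450 at t0 and t15 min; no-enzyme wells as control.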
`C#CC1(O)CCC2C3CCC4=CC(=O)CCC4(C)C3CCC21C` (stereo unspecified): the Potency result is “inactive”.
Consider `CC(C)(O)C(=O)Nc1ccc([N+](=O)[O-])c(C(F)(F)F)c1`, for which the Potency result was “inactive”.
Regarding `N=c1c2c(-c3ccccc3)c(-c3ccccc3)n(Cc3ccccc3)c2ncn1C1CCC(O)CC1` (stereo unspecified), the Potency entry was “inactive”.
On the same count and under the same terms, to `CC(N[C@H]1C[C@H]1c1ccccc1)c1ccc2c(c1)OCCO2` (stereo partly specified) belongs “inactive”; to `C[C@](O)(COc1ccc(C#N)cc1)C(=O)Nc1ccc(C#N)c(C(F)(F)F)c1`, “inactive”; to `COCC1(CO)C(=O)C2CCN1CC2` (stereo unspecified), “inactive”.
Consider `c1ccc2c(CN3CCNCC3)cccc2c1`, for which the Potency entry was “inactive”.
On to `CCCC[N+]1(C)[C@H]2CC(OC(=O)[C@H](CO)c3ccccc3)C[C@H]1[C@H]1O[C@H]12` (stereo partly specified), for which the Potency result was “inactive”.
In the case of `CCOC(=O)c1c(C(C#N)=CN)c2ccc(Cl)c(Cl)c2n1C`, the Potency entry was “inactive”.
Same read-out and setting: to `COc1ccc(C(=O)c2c(C)n(CCN3CCOCC3)c3cc(I)ccc23)cc1` belongs “inactive”; to `C[C@]12CC[C@H]3[C@@H](CCC4=CC(=O)CC[C@@]43C)[C@H]1CC[C@H]2OC(=O)CCC1CCCC1`, “inactive”; to `CC(=O)[O][Hg][c]1ccccc1`, “inactive”.
In the case of `CN(C)[C@@H]1C(=O)C(C(N)=O)=C(O)[C@@]2(O)C(=O)C3=C(O)c4c(O)cccc4[C@@](C)(O)[C@H]3[C@H](O)[C@@H]12`, the Potency entry is “inactive”.
Regarding `CC(C)[C@H]1C(=O)N[C@H](CO)Cc2c[nH]c3cccc(c23)N1C`, the Potency entry is “inactive”.

For the next assay, the target named is Luciferin 4-monooxygenase (Photinus pyralis) (UniProt P08659). The experiment in a line: Primary firefly luciferase (FLuc) qHTS assay for identification of artifact compounds. (AID 1845220). Further: nearly all actives have a fitted effect of over 60% in size. As to conditions: purified firefly luciferase, luminescence, 5 min; series mostly up to 54.1 µM. The method, boiled down:
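Reaction readout was CCD-imaged luminescence, taken 5 min after adding 10 nM purified firefly enzyme to compound-treated wells holding 10 uM luciferin and ATP in pH 7.6 buffer.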
`CC(N[C@H]1C[C@H]1c1ccccc1)c1ccc2c(c1)OCCO2` (stereo partly specified): the compound was called inactive.
As to `O=C(N[C@@H](COc1ccc2[nH]c(=O)[nH]c2c1)c1ccccc1)c1cccn(Cc2ccc(F)c(F)c2)c1=O`, the compound was classed as inactive.
For `CC(=O)N(C)c1cccc(-c2ccnc3c(C(=O)c4cccs4)cnn23)c1`, the outcome was inactive.
Same read-out and setting: under `CCOC(=O)Nc1ccc(NCc2ccc(F)cc2)cc1N` stands “inactive”.

The test system of a further assay is Nanoluciferase (engineered Oplophorus gracilirostris luciferase). The experiment in a line: Primary Nanoluciferase (NLuc) qHTS assay for identification of artifact compounds. (AID 1845222).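 Further: NLuc secreted into diluted conditioned medium of S16 cells.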 The following applies: NLuc-conditioned medium, Nano-Glo luminescence, 5 min; series mostly up to 54.1 µM. The method, boiled down:
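Concentration-response data were obtained by luminescence after 5 min with Nano-Glo substrate at 1:100. The enzyme was diluted S16 NLuc-expressing cell medium, preincubated with compound for 15 min at RT. Curves were fitted with a 4-parameter Hill model.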
On to `CC(N[C@H]1C[C@H]1c1ccccc1)c1ccc2c(c1)OCCO2` (stereo partly specified), for which the compound was called inactive.
Same read-out and setting: to `O=C(N[C@@H](COc1ccc2[nH]c(=O)[nH]c2c1)c1ccccc1)c1cccn(Cc2ccc(F)c(F)c2)c1=O` belongs “inactive”.
On to `CC(=O)N(C)c1cccc(-c2ccnc3c(C(=O)c4cccs4)cnn23)c1`, for which the outcome was inactive.
Regarding `CCOC(=O)Nc1ccc(NCc2ccc(F)cc2)cc1N`, the outcome was inactive.

System in a further assay: not listed separately
The assay can be described thus: Primary redox qHTS assay for identification of artifact compounds. (AID 1845223). The following applies: Amplex Red/HRP redox cycling with DTT, fluorescence; series mostly up to 53.8 µM. The method, boiled down:
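Redox-cycling detection via DTT (250 uM final) oxidation coupled to Amplex Red (25 uM)/HRP (250 mU/mL) in HBSS. 15 min preincubation plus 30 min after DTT, room temperature. Ex/Em 525/598 nm; 4-parameter Hill fit against DMSO and 10 uM DA3003.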
As for `CC(N[C@H]1C[C@H]1c1ccccc1)c1ccc2c(c1)OCCO2` (stereo partly specified), the outcome was inactive.
Consider `O=C(N[C@@H](COc1ccc2[nH]c(=O)[nH]c2c1)c1ccccc1)c1cccn(Cc2ccc(F)c(F)c2)c1=O`, for which the outcome was inactive.
For `CC(=O)N(C)c1cccc(-c2ccnc3c(C(=O)c4cccs4)cnn23)c1`, the compound was called inactive.
The same measure, in the same setting: under `CCOC(=O)Nc1ccc(NCc2ccc(F)cc2)cc1N` stands “inactive”.

System in the next assay: not listed separately
The assay can be described thus: Quantitative High-Throughput drug screen in 47 multiple myeloma cell lines against the NCATS MIPE library collection: FR4_PLB cell viability assay (AID 1918924; further: nearly all actives have a fitted effect of over 35% in size; further: potency means the concentration at half of the fitted maximal effect). The following applies: FR4_PLB myeloma cells viability, CellTiter-Glo ATP, 48 h; series mostly up to 45.8 µM. The method, boiled down:
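qHTS of the MIPE 4.0 collection: 500 myeloma cells/well, 48 h drug exposure at 37C in 5% CO2, then CellTiter-Glo for 5 min at room temperature before luminescence reading.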
(In ATP-based viability assays light output follows the ATP content of the culture.)
For `COc1ccc(CC2NCCc3cc(OC)c(OC)cc32)cc1OC` (stereo unspecified), the Potency entry was “inactive”.
Regarding `C1=C2CCCN[C@H]2[C@@H]2C[C@H]1[C@@H]1CCCCN1C2`, the Potency result was “inactive”.
For `CC(C)[C@]12O[C@@H]1[C@@H]1O[C@]13[C@]1(O[C@H]1C[C@@H]1C4=C(CC[C@@]13C)C(=O)OC4)[C@H]2O`, the Potency result was “inactive”.
With `c1cc2c(cc1[C@H]1OC[C@H]3[C@H]1CO[C@H]3c1ccc3c(c1)OCO3)OCO2`, the Potency result is “inactive”.
Turning to `CO[C@H]1CCC(O[C@H]2C[C@H]([C@]3(C)CC[C@]4(C[C@H](O)[C@@H](C)[C@@H]([C@@H](C)C=C(C)C(=O)[C@H](C)C[C@H](C)C(=O)O)O4)O3)O[C@]3(O[C@@H]([C@H]4O[C@@](O)(CO)[C@H](C)C[C@H]4C)C[C@H]3C)[C@H]2C)O[C@H]1C` (stereo partly specified), the Potency was 3.72 µM (active).
Take `Cc1c(N)nc([C@H](CC(N)=O)NC[C@@H](N)C(N)=O)nc1C(=O)N[C@H](C(=O)N[C@@H](C)[C@H](O)[C@@H](C)C(=O)N[C@@H](C(=O)NCCc1nc(-c2nc(C(=O)NCCC[S+](C)C)cs2)cs1)[C@@H](C)O)C(O[C@H]1O[C@H](CO)[C@H](O)[C@@H](O)[C@@H]1O[C@H]1O[C@H](CO)[C@@H](O)[C@H](OC(N)=O)[C@H]1O)c1cnc[nH]1` (stereo partly specified): the Potency entry was “inactive”.
Turning to `COc1ccc2c(c1)[C@]13CCCCC1C(C2)N(C)CC3` (stereo partly specified), the Potency result was “inactive”.
With `CC(=O)N(C)c1cccc(-c2ccnc3c(C(=O)c4cccs4)cnn23)c1`, the Potency result was “inactive”.
For the compound `C[C@H]1CCCC=CC2C[C@H](O)C[C@@H]2[C@H](O)C=CC(=O)O1` (stereo partly specified), the Potency entry was “inactive”.
`CCOC(=O)Nc1ccc(NCc2ccc(F)cc2)cc1N`: the Potency entry is “inactive”.
Take `C[C@]12COC(=O)C[C@@H]1CC[C@@H]1[C@H]2CC[C@@]2(C)[C@H]1CC[C@]2(C)O`: the Potency entry is “inactive”.
In the case of `CC=C(C)C(=O)O[C@H]1C(C)=C2[C@@H]3OC(=O)[C@@](C)(O)[C@@]3(O)[C@@H](OC(=O)CCC)C[C@](C)(OC(C)=O)[C@@H]2[C@@H]1OC(=O)CCCCCCC`, the Potency was 0.0264 µM (active).
Take `N#C[C@H](O[C@@H]1O[C@H](CO[C@@H]2O[C@H](CO)[C@H](O)[C@H](O)[C@H]2O)[C@H](O)[C@H](O)[C@H]1O)c1ccccc1`: the Potency was 20.9 µM (active).
With `COC[C@H]1OC(=O)c2coc3c2[C@@]1(C)C1=C(C3=O)[C@@H]2CC[C@H](O)[C@@]2(C)C[C@@H]1OC(C)=O`, the Potency is 3.72 µM (active).
For the compound `CCOC(=O)c1cncn1[C@H](C)c1ccccc1`, the Potency result is “inactive”.
For the compound `COc1cc2cc(c1Cl)N(C)C(=O)C[C@H](OC(=O)C(C)C)[C@]1(C)O[C@H]1[C@H](C)[C@@H]1C[C@@](O)(NC(=O)O1)[C@H](OC)C=CC=C(C)C2`, the Potency entry is “inactive”.
Same read-out and setting: to `CC[C@@H]1[C@@H](C)O[C@@](O)([C@@H](C)[C@H](O)[C@H](C)[C@H]2OC(=O)C=CC=C[C@@H](C)[C@@H]([C@@H](C)[C@@H](O)[C@H](C)[C@@]3(O)C[C@H](O[C@H]4C[C@H](O)[C@H](O)[C@H](C)O4)[C@H](CC)[C@@H](C)O3)OC(=O)C=CC=C[C@@H]2C)C[C@H]1O[C@H]1C[C@H](O)[C@H](O)[C@H](C)O1` belongs 0.526 µM (active); to `C[C@@H]1CC[C@@]2(OC1)O[C@H]1C[C@H]3[C@@H]4CC=C5C[C@@H](O[C@@H]6O[C@H](CO)[C@@H](O[C@@H]7O[C@@H](C)[C@H](O)[C@@H](O)[C@@H]7O)[C@H](O)[C@@H]6O[C@@H]6O[C@@H](C)[C@H](O)[C@@H](O)[C@@H]6O)CC[C@]5(C)[C@@H]4CC[C@]3(C)[C@@H]1[C@H]2C`, 2.35 µM (active); to `CC(C)(C)c1cc(C=C(C#N)C#N)cc(Br)c1O`, 26.4 µM (active).
